The full data set covers some 7,900 targets. This sample favours those with a hit. About 0.6% of all pairs of compound and target were hits.
compound: CN(CCOC1=CC=C(C=C1)C[C@H]2C(=O)NC(=O)S2)C3=CC=CC=N3 (racemic) [rosiglitazone]; assay: log2 fold change, soluble protein after heating vs DMSO (PISA); higher = thermal stabilisation; K562 cells, 10 uM, 30 min; active = over 0.2 and 3.5 SD of the protein, either way, in both replicates (recomputed)
How it was run: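 For each measurement, 10 μM compound was applied for 30 min to K562 cells at 2×10^6 cells/mL. Aliquots were heated for 3 min across 48°C-58°C, pooled, and extracted in PBS with 0.5% NP-40 at 4°C; the supernatant after 21,000xg for 90 min was soluble protein. This was quantified by TMTpro 16plex LC-MS/MS with channel sums equalised, and thermal stability was reported relative to control samples from duplicates, on a log2 fold-change scale.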

UniProt Q86YN1, sequence (Q86YN1 whole entry, looked up): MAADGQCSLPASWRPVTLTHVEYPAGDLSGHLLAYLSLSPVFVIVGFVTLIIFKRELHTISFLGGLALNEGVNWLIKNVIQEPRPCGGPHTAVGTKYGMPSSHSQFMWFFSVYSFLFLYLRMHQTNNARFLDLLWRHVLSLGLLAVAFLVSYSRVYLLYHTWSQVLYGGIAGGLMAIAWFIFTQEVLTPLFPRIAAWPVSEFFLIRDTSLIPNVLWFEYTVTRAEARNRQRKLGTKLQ
UniProt Q9NSI2, sequence (Q9NSI2 whole entry, looked up): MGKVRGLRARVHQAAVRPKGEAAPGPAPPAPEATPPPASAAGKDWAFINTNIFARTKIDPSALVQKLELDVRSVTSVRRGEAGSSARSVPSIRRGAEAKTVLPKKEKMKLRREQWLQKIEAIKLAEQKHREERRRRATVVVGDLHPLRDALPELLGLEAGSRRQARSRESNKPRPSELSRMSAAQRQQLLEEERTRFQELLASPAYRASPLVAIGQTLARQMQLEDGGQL
UniProt O75911, sequence (O75911 whole entry, looked up): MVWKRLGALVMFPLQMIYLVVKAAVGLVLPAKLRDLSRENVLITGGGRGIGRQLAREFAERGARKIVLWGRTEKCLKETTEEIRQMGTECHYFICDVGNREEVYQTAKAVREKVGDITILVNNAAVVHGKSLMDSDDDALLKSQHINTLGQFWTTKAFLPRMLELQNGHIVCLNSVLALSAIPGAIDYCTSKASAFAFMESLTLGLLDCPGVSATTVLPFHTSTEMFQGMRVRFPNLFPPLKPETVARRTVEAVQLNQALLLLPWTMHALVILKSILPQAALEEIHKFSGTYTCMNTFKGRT
UniProt P25685, sequence (P25685 whole entry, looked up): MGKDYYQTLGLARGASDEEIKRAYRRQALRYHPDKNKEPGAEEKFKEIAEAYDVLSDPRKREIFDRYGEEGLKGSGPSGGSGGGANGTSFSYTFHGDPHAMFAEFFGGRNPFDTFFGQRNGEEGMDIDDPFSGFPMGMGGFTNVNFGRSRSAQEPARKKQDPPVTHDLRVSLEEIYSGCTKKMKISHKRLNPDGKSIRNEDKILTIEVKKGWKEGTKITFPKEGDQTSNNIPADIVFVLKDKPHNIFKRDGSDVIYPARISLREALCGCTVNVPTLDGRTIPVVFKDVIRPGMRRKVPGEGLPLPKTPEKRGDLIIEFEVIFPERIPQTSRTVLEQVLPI
UniProt Q6P3W2, sequence (Q6P3W2 whole entry, looked up): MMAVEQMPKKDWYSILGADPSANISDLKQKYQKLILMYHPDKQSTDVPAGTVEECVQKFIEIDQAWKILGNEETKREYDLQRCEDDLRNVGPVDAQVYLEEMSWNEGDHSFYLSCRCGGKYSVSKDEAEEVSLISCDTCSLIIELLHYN
UniProt P35222, sequence (P35222 whole entry, looked up): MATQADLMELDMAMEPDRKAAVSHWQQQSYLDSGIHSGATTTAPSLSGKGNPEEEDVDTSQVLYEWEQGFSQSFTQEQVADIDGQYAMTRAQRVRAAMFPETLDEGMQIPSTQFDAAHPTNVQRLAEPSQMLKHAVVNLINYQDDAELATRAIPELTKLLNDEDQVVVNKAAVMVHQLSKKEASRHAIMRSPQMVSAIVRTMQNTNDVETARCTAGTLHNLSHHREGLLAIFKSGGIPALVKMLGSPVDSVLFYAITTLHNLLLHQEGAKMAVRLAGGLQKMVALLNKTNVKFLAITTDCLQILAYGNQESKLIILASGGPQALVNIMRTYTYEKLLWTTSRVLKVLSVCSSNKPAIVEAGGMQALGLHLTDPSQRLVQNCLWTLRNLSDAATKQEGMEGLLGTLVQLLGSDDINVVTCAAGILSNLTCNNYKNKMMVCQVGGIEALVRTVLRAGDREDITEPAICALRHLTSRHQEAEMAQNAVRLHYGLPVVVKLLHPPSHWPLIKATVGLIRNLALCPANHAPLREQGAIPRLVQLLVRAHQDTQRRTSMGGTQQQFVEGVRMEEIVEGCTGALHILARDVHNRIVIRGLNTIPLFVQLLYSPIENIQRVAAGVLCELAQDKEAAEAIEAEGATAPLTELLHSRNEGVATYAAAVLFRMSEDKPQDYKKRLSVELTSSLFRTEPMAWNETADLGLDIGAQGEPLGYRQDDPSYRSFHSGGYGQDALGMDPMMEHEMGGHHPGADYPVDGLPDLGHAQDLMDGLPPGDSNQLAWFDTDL
UniProt Q16531, sequence (Q16531 whole entry, looked up): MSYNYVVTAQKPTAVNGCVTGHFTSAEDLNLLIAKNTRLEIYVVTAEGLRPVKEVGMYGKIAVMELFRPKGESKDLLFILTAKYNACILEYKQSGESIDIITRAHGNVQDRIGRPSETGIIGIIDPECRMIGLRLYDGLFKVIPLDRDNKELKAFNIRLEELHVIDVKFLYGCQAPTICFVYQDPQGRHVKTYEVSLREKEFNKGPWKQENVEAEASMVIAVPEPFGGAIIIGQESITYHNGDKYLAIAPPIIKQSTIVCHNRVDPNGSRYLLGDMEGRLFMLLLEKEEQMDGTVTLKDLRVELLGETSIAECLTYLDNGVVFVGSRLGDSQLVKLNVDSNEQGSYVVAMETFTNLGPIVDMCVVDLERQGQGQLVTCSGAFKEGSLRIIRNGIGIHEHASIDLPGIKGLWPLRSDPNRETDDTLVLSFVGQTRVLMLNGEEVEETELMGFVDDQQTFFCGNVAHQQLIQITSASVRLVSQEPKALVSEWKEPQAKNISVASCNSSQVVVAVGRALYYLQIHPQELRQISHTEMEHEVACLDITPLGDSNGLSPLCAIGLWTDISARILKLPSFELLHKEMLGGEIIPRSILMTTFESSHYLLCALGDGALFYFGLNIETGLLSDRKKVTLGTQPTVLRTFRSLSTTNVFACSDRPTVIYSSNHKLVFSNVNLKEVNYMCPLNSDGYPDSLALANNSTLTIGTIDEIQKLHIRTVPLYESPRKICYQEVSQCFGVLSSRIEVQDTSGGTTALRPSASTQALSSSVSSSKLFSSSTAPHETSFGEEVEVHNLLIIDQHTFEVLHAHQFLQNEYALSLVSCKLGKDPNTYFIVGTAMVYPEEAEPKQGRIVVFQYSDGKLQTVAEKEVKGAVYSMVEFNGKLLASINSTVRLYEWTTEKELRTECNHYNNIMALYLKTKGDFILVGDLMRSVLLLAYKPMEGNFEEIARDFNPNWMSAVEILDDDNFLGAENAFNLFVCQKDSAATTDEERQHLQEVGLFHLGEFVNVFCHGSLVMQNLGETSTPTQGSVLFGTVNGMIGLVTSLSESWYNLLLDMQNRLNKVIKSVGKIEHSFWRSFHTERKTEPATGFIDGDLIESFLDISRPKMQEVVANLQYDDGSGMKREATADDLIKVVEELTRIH
UniProt Q8N5C7, sequence (Q8N5C7 whole entry, looked up): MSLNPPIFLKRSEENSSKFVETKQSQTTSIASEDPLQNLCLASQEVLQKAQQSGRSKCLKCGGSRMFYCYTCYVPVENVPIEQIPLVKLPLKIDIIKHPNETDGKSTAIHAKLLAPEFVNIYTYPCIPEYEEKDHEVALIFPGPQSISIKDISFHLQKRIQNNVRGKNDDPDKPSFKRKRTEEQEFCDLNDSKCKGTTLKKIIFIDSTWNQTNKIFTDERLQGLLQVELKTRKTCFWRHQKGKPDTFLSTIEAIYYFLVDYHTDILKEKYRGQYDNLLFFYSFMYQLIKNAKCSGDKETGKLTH
UniProt Q07973, sequence (Q07973 whole entry, looked up): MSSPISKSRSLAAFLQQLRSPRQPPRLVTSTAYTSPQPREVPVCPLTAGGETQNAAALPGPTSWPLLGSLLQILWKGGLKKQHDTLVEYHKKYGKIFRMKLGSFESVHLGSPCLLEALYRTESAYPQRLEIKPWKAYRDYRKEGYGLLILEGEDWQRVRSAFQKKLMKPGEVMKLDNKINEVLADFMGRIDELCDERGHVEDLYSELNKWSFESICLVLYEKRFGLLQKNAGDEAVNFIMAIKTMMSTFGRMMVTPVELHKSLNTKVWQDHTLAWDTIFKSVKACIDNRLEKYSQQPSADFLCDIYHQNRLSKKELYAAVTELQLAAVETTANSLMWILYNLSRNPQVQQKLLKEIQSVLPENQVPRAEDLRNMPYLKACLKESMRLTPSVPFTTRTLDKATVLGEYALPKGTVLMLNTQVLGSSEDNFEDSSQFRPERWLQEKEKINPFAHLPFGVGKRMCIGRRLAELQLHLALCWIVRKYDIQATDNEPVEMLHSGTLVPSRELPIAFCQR
UniProt Q8NBI2, sequence (Q8NBI2 whole entry, looked up): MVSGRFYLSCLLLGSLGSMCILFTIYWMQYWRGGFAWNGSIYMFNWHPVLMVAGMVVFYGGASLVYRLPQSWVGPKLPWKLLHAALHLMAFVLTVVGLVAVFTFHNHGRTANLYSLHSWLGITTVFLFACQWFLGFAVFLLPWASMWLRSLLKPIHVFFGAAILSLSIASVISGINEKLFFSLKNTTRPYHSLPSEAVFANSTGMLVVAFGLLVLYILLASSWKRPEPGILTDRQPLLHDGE
UniProt P09668, sequence (P09668 whole entry, looked up): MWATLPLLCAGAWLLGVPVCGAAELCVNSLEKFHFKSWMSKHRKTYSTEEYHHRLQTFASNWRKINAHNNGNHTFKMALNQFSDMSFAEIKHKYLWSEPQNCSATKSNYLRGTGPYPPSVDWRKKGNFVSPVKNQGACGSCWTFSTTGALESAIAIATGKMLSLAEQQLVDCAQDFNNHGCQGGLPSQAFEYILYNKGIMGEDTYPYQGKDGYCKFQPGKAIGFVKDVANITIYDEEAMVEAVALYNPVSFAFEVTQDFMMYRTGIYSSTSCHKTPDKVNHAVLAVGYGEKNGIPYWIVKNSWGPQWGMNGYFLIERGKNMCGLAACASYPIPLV
UniProt Q8TCE6, sequence (Q8TCE6 whole entry, looked up): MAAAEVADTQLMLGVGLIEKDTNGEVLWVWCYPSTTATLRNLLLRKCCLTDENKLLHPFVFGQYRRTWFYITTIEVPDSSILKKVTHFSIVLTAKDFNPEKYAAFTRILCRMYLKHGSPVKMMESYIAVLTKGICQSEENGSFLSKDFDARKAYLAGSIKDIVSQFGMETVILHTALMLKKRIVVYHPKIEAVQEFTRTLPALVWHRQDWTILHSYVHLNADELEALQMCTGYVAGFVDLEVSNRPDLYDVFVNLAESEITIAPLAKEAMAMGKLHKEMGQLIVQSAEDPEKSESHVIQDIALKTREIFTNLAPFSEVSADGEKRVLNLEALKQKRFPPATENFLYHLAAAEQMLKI

log2 fold change, inactive:
FAM207A (UniProt Q9NSI2) 0.146, FAM160B1 (UniProt Q5W0V3) 0.009, EDC3 (UniProt Q96F86) 0.067, DSN1 (UniProt Q9H410) -0.086, DNAJB1 (UniProt P25685) 0.02, CYB561A3 isoform 2 (UniProt Q8NBI2) 0.052, DNAJB12 (UniProt Q9NXW2) 0.023, DYNC1I2 isoform 2 (UniProt Q13409) -0.022, DDB1 (UniProt Q16531) -0.01, FAM3A (UniProt P98173) 0.101, EXOSC10 (UniProt Q01780) -0.145, ENTPD7 (UniProt Q9NQZ7) 0.061, EEF1A1 (UniProt P68104) -0.326, FAM118B (UniProt Q9BPY3) 0.026, CTSZ (UniProt Q9UBR2) -0.028, DOCK8 (UniProt Q8NF50) 0.028, DNAJC24 (UniProt Q6P3W2) -0.01, DHRS3 (UniProt O75911) -0.013, EIF2AK3 (UniProt Q9NZJ5) -0.308, EIF4G3 isoform 3 (UniProt O43432) 0.019, FAM118A (UniProt Q9NWS6) -0.02, CTNNBL1 (UniProt Q8WYA6) 0.072, DTWD1 (UniProt Q8N5C7) 0.057, DOLPP1 (UniProt Q86YN1) -0.034, DNAH11 (UniProt Q96DT5) -0.047, FAM193B (UniProt Q96PV7) 0.027, DYNC1LI2 (UniProt O43237) 0.052, DAXX (UniProt Q9UER7) 0.047, DENND10 (UniProt Q8TCE6) 0.007, DLD (UniProt P09622) -0.008, DYRK1A isoform 2 (UniProt Q13627) 0.036, EIF4E2 (UniProt O60573) 0.035, FAM241A (UniProt Q8N8J7) 0.011, CTSH (UniProt P09668) 0.004, CYP24A1 (UniProt Q07973) -0.205, CTNNB1 (UniProt P35222) 0.124

Source: the supplement of paper PMC10849652
